Dicer processing – blocks human Dicer maturation of pre-miR-21; hit rate 6% among 47,000; AID 1347074; Q9UPY3; z-score at 25 µM; cat-ELCCA pre-miR-21 Dicer processing, chemiluminescence; active compounds read high; in the data active = z-score above about 3, passing the limit was not always enough;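 note: plate controls were vehicle for no effect and no enzyme for full effect; higher signal means more uncleaved substrate so more Dicer inhibition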
Starred values were filed as active, the others as inactive. The sample as a whole holds a higher share of hits than the screen did.

SMILES | Dicer processing
CCOC(=O)CSc1nnnn1-c1ccccc1 | 3.72*
CCOC(=O)c1c[nH]c2c(C)ccc(C)c2c1=O | 0.1
C=CCOc1ccc(C2C3=C(CC(C)(C)CC3=O)N(C)C3=C2C(=O)CC(C)(C)C3)cc1 | 0.11
Cc1ccc(C)c(S(=O)(=O)Nc2ccc3oc(C)c(C(=O)O)c3c2)c1 | -0.8
Cc1ccc(O)c(C2=NN3C(C2)c2ccccc2OC3c2ccsc2)c1 (stereo not given) | 2.89
CCOc1cccc(C(c2c[nH]c3ccccc23)c2c[nH]c3ccccc23)c1OC | 3.98*
C=CCSc1nnc2c(n1)OC(c1ccc(OC)cc1OC)Nc1ccccc1-2 (stereo not given) | -0.98
CCNc1c2c(nc3ccccc13)CC(C)(C)CC2=O | 3.05*
CCOC(=O)c1cnc2cc(Cl)c(F)cc2c1N1CC(C)OC(C)C1 (stereo not given) | 10.7*
CC1CN=C(c2ccccc2)c2ccccc2C(=O)O1 (stereo not given) | -0.71
Fc1ccccc1CN1CCN(C2CCN(Cc3ccccc3)CC2)CC1 | -1.22
O=S(=O)(c1ccccc1)N1CCSC1c1ccc(Cl)cc1 (stereo not given) | -1.03
Cc1nn2c3c(cnc2c1-c1ccccc1)C(=O)CC(c1cccc(Cl)c1)C3 (stereo not given) | -0.29
CC(C)(C)c1cc(C(=O)Oc2cncc(Cl)c2)cc(C(=O)Oc2cncc(Cl)c2)c1 | 35.6*
N#Cc1c(Cl)cccc1NC1CCCCNC1=O (stereo not given) | 0.47
O=C1C2C(c3ccc(F)cc3)OC3(C(=O)c4ccccc4C3=O)C2C(=O)N1Cc1ccccc1 (stereo not given) | -0.27
Cn1c(=O)[nH]c(=O)c2c1nc(NCCCO)n2CCO | -0.15
CCOc1ccc(/C=C/c2nc(-c3cccc(C)c3)no2)cc1OCC | 0.92
Cc1[nH]nc2c1C(c1ccccc1OCc1ccccc1Cl)C(C#N)=C(N)O2 (stereo not given) | -0.93
O=C(CSc1nnc2sc3ccccc3n12)Nc1nc2c(s1)CCCC2 | 2.76
COc1cc2c(cc1OC)C1=C(C#N)CN(CCc3ccccc3)CN1CC2 | 1.05
COC(=O)c1nn(-c2ccc(F)cc2)ccc1=O | -0.48
CCOC(=O)C1=C(C)Nc2nc3ccccc3n2C1c1ccc(CC)cc1 (stereo not given) | -0.47
Cc1cc(C)nc(NS(=O)(=O)c2ccc(NCc3cc(Br)ccc3O)cc2)n1 | 10.3
Cc1cc(O)ccc1Nc1nc(-c2cccnc2)cs1 | 1.85
SMILES | Dicer processing
Cc1cc(C)c(C#N)c(Nc2ccccc2C)n1 | 0.71
O=C(COc1ccccc1Br)Nc1ccc2c(c1)OCO2 | 1.04
O=C(Cn1cnc([N+](=O)[O-])n1)OCCCc1ccccc1 | 3.54*
CSc1ccncc1C(=O)Nc1ccc(F)cc1F | -0.3
Fc1ccccc1CN1CCN(Cc2c[nH]c3ccccc23)CC1 | 3.66*
C=CCOC(=O)C1=C(C)N=C2SCCC(=O)N2C1c1ccccc1F (stereo not given) | -1.44
Oc1ccccc1C1=NN2C(C1)c1ccccc1OC2c1ccncc1 (stereo not given) | 1.91
Cc1ccc(N2C(=O)c3oc4ccccc4c(=O)c3C2c2ccc(Cl)cc2)nc1 (stereo not given) | 3.83*
COc1ccc(OCc2nc3ccccc3[nH]2)cc1 | 1.12
O=S(=O)(Nc1cccc2cccnc12)c1ccccc1 | 7.72*
C=CCN1C(=O)C(O)(CC(=O)c2ccc(CC)cc2)c2ccccc21 (stereo not given) | 3.2*
CN(C)c1ccc(/C=C2\C(=O)Nc3ccccc32)cc1 | -1.35
C/C(=N\O)C(C)(C)Nc1cc(C(F)(F)F)cc(C(F)(F)F)c1 | -1.99
O=C1CC(c2cccc(Br)c2)c2c(n[nH]c2-c2ccccc2)N1 (stereo not given) | 0.13
Cc1c(O)c(Sc2ccccc2)c(=O)n(-c2ccccc2)c1-c1ccccc1 | 1.3
COC(=O)c1cc([N+](=O)[O-])nn1Cc1ccccc1 | 1.45
CSC(SC)=C(C#N)C(=O)c1ccc(Cl)cc1 | 1.79
Cc1cc(-c2nnc(SC3CCOC3=O)o2)no1 (stereo not given) | -2.34
CCOC(=O)c1[nH]c2ccc(F)cc2c1NC(C)=O | 2.38
CCCn1c(SCCO)nc2ccccc21 | 0.15
Cc1ccc2c(c1)-c1cc(C)nn1C(c1ccc(O)c(O)c1)N2 (stereo not given) | 3.46*
O=C(O)/C=C\C(=O)NCCc1ccc(Cl)cc1 | 7.2
COc1cc(C2Nc3ccccc3NC3=C2C(=O)CC(c2ccc(OC)c(OC)c2)C3)ccc1O (stereo not given) | -0.72
Cc1ccc(CN2C(=O)C(O)(CC(=O)c3ccncc3)c3cc(Cl)ccc32)cc1 (stereo not given) | 4.99*
Oc1ccccc1-c1nc2ccccc2o1 | -0.43
SMILES | Dicer processing
O=C1CC(Nc2ccc(N3CCOCC3)cc2)C(=O)N1c1ccccc1F (stereo not given) | 2.84
CCOC(=O)CSC1=C(C#N)C(c2cc(OC)ccc2OC)CC(=O)N1 (stereo not given) | 0.79
COc1ccc(/C(O)=C2\C(=O)C(=O)N(CCCN(C)C)C2c2ccccc2)cc1 (stereo not given) | 1.41
O=C(NC(=S)NNc1ncc(C(F)(F)F)cc1Cl)c1cccs1 | -0.17
O=C(N1CCCC1)C1(c2ccccc2)CCOCC1 | 3.03*
Cc1ccccc1NC(=O)Nc1cc(-c2ccccc2)nn1C | 2.97
COc1ccc(-c2csc3nc(-c4ccc(F)cc4)oc(=O)c23)cc1 | 0.76
Nc1cccc(-c2nnc(-c3ccco3)o2)c1 | -0.52
CSc1scc(Cl)c1S(=O)(=O)C(C)C | 13.7*
Nc1nnc(-c2cc(-c3ccc(O)cc3)on2)o1 | 0.11
Cc1cnc(NS(=O)(=O)c2ccccc2)c(Br)c1 | -0.02
Cc1ccc(C)n1-c1cc([N+](=O)[O-])ccc1N1CCN(C(=O)N(C)C)CC1 | 0.36
CN1CCN2c3ccccc3Cc3ccccc3C2C1 (stereo not given) | -0.38
COc1ccc(N2CCCn3c2nc2c3c(=O)n(CC(=O)O)c(=O)n2C)cc1 | 0.11
CCOC(=O)c1c(C)csc1NC(=O)/C(C#N)=C/c1ccc(O)cc1 | 0.68
O=c1c(=O)n2c(nn1CN1CCOCC1)sc1ccccc12 | 4.32*
CCN(CC)C(=O)O/N=C(\N)c1cc(Br)c(OC)c(Br)c1 | -2.95
N=C(N)SCc1cc2ccccc2o1 | 3.22*
CCc1c(OS(=O)(=O)c2ccc(C)cc2)c2ccccc2n(C)c1=O | -1.74
S=c1[nH]ccn1-c1cc(Cl)ccc1Cl | -1.03
Cn1cc(C(=O)O/N=C(\N)c2ccc(C(C)(C)C)cc2)c(C(F)(F)F)n1 | 1.19
c1csc(CNc2nc3ccccc3n2CCN2CCCCC2)c1 | -0.42
O=C(Nc1cccc(C(F)(F)F)c1)c1cccc(C(F)(F)F)n1 | -0.72
O=C(O)CNS(=O)(=O)c1ccc2[nH]c(=O)[nH]c2c1 | 0.48
O=C(CSc1nc2cccnc2s1)NNS(=O)(=O)c1cc(C(F)(F)F)cc(C(F)(F)F)c1 | -0.69
C=CCSc1nsc(SCC(=O)c2ccc([N+](=O)[O-])cc2)c1C#N | -1.21
